Out of some 310,000 compounds screened, about 14,000 (4.5%) showed an effect of 50% or more. Effects have a minus sign here. The sample as a whole holds a higher share of strong results than the screen did.
What follows are compounds tested against human ether-à-go-go-related gene (hERG) potassium channel (human, UniProt Q12809) (assay: primary screen, population patch clamp on CHO cells stably expressing hERG; higher = less effect of the substance).
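Also: peak tail current of the secondary pulse compared with the same well before compound.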

human ether-à-go-go-related gene (hERG) potassium channel, sequence (Q12809 whole entry, looked up): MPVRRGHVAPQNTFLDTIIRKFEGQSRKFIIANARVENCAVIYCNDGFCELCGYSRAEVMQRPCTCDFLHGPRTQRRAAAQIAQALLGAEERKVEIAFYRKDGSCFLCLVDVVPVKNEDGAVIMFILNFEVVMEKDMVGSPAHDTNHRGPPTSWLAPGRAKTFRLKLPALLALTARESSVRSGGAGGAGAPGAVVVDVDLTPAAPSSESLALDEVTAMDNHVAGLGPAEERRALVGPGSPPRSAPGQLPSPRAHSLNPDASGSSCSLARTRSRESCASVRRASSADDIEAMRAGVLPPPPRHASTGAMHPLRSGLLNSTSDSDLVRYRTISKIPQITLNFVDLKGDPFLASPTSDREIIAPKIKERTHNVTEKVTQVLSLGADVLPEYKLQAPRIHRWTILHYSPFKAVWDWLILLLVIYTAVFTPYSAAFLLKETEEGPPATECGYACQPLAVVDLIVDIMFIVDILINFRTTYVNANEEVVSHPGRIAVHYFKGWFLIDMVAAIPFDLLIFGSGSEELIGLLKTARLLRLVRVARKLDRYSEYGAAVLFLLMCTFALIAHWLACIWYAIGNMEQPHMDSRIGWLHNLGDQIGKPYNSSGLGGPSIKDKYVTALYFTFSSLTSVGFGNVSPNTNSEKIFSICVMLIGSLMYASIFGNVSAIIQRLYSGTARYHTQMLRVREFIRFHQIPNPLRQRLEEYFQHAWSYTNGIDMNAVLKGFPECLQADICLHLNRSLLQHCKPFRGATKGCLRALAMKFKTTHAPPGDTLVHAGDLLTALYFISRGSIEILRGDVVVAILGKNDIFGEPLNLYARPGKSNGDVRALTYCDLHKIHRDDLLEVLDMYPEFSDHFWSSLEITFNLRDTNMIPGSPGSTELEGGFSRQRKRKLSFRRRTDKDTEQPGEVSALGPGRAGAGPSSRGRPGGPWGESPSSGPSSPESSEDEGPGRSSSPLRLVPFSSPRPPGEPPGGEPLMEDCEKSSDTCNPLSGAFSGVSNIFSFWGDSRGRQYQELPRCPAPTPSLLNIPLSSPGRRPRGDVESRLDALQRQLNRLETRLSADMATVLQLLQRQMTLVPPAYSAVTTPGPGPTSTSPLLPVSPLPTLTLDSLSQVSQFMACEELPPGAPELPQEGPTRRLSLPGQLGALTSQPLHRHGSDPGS

| Structure (SMILES) | hERG current change (%, negative = inhibition) at 10uM [%] |
| --- | --- |
| O=C1CC(=O)N(CCc2ccccc2)C(=O)N1CCc1ccccc1 | 6.19 |
| CC(C)(C)c1ccc(C(=O)Nc2ccc(Oc3cccnc3)nc2)cc1 | -61.2 |
| c1ccc(C2c3[nH]c4ccccc4c3CCN2Cc2cccn2-c2cccnc2)nc1 (stereo not shown) | -23.7 |
| O=C(NCC1CCN(Cc2cccc(Cl)c2)CC1)Nc1ccc(Cl)cc1 | -76.2 |
| Cc1cc(=O)[nH]c(NN)n1 | 6.39 |
| CCc1ccc(OCC(=O)Nc2ccc(CN3CCCCC3)cc2)cc1 | -18 |
| COc1ccc(C2/C(=C(/O)c3ccccc3)C(=O)C(=O)N2CCO)cc1 (stereo not shown) | -21.1 |
| COC(=O)c1cc(Cl)cc2c(C)c(C3(O)CCCCC3)[nH]c12 | 15 |
| COc1ccc(C)cc1NC(=O)COCC(=O)O | -8.48 |
| O=C(Nc1ccc(F)cc1)C(c1ccccc1)N1CCN(CC(=O)N2CCOCC2)CC1 (stereo not shown) | -52.1 |
| CCN(CC(=O)Nc1ccccc1OC)C(=O)CSCc1ccc(C)cc1 | -2.36 |
| CN(C)Cc1c(O)ccc2cc(-c3nc4ccccc4n3C)c(=O)oc12 | 10.2 |
| CSc1c(CC(=O)Nc2ccccc2Cl)n(Cc2ccccc2)c2ccccc12 | 8.86 |
| CCc1cccc(NC(=O)CCSCCC(=O)Nc2cccc(CC)c2)c1 | -9.75 |
| O=c1[nH]c(=O)n(-c2cccc(F)c2)c(O)c1/C=C1\C=Nc2ccccc21 | 14 |
| COc1ccc(Br)cc1CNC(C)c1ccccc1 (stereo not shown) | -19.8 |
| COP(=O)(OC)C(Nc1ccc([N+](=O)[O-])cc1)c1ccccc1 (stereo not shown) | -36.1 |
| S=C(NCc1ccccn1)Nc1ccc(Cl)cc1Cl | 6.07 |
| COc1ccc(C(=O)Nc2ccccc2C(N)=O)cc1 | -18.9 |
| CCOc1ccc(NC(=O)CSc2nc(=O)n(Cc3cccnc3)c3c2CCC3)cc1 | -8.74 |

| Structure (SMILES) | hERG current change (%, negative = inhibition) at 10uM [%] |
| --- | --- |
| CC1=NNC(=O)C1CC(=O)N/N=C/C(Br)=C/c1ccccc1 (stereo not shown) | 9.09 |
| Cc1ccc(C2C3=C(CCCC3=O)Nc3c2c(C)nn3-c2ccccn2)o1 (stereo not shown) | 1.07 |
| Nc1nonc1-n1nnc(C(=O)N/N=C/c2ccc(OCc3ccccc3)cc2)c1CN1CCCCC1 | 7.17 |
| CN(c1ccc(OC(=O)CC2OC(=O)c3ccccc32)cc1)S(=O)(=O)c1ccccc1 (stereo not shown) | -8.52 |
| COc1cc(Br)cc(CN2CCN(C/C=C/c3ccccc3)CC2)c1O | -32.1 |
| O=C(Nc1ccccc1N1CCCC1)C1CCN(C(=O)c2ccc(F)cc2)CC1 | -27.8 |
| Cc1cc(NC(=O)COC(=O)c2cc(S(=O)(=O)N(C)c3ccccc3)ccc2Cl)no1 | 0.766 |
| Cc1ccc(C2=NS(=O)(=O)N(C)C(C(=O)NCc3ccco3)=C2)cc1 | -58.4 |
| CN1CCCN(C(=O)COc2ccc(F)cc2F)CC1 | -3.55 |
| O=C(C1=C[C@H](c2ccc3c(c2)OCO3)C[C@H](OCCCCO)O1)N1CCOCC1 | -1.14 |
| CCOC(=O)C1CCN(C(=O)c2cccc(S(=O)(=O)N3CCc4ccccc43)c2)CC1 | -56.4 |
| N#Cc1ccc(-n2c(-c3ccccc3)nnc2-c2ccccc2)cc1C#N | -15.5 |
| COc1cc(C(=O)NCC2CCCCC2)cc(OC)c1OC | -67.3 |
| O=C(Cc1ccc([N+](=O)[O-])cc1)NC1CCCCCC1 | 7.55 |
| OC(c1cc(-c2ccc(Cl)cc2)nc2ccccc12)C1CCCCN1 (stereo not shown) | -52.6 |
| O=C(/C=C/Nc1ccc(S(=O)(=O)Nc2ncccn2)cc1)c1ccc2ccccc2c1 | 3.84 |
| COc1ccc(NC(=O)CSc2ccc3nnc(-c4cccnc4)n3n2)cc1 | -50.4 |
| CC(=O)c1ccc(NC(=O)N2CCCC(C(=O)c3ccc4c(c3)OCO4)C2)cc1 (stereo not shown) | -16.4 |
| CCC(c1nnnn1C(C)(C)C)N1CCN(Cc2ccccc2OC)CC1.Cl (stereo not shown) | -19.2 |
| CCc1cc(=O)oc2cc(C)cc(OC(C)C(=O)NCC(O)c3ccccc3)c12 (stereo not shown) | 4.7 |

| Structure (SMILES) | hERG current change (%, negative = inhibition) at 10uM [%] |
| --- | --- |
| COc1ccc(-n2cc(CNC(C)c3ccncn3)c(-c3cccc(F)c3)n2)cc1 (stereo not shown) | -59.4 |
| O=S(=O)(NCCOc1ccccc1Cl)c1ccc2oc3ccccc3c2c1 | 3.52 |
| Cn1c(CN2CCCCC2)nc2cc(NC(=O)c3ccccc3Cl)ccc21 | -8.74 |
| Cc1ccc(C(C)C)c(OCc2nn(CC(=O)c3ccc(OC(F)F)cc3)c3[n+]2CCCCC3)c1.[Br-] | -72.5 |
| COc1cc(CN2CCN(c3cccc(C)c3C)CC2)cc(OC)c1O | -45.4 |
| O=C(CCCSc1nc2ccccc2[nH]1)NCc1ccc(Cl)cc1 | -62.3 |
| CC1CN(C(=O)N2CCCCC2)CCN1C(=O)N1CCCCC1 (stereo not shown) | 16.9 |
| CCN(CC)C(=O)N1CCN(C(=O)N2CCOCC2)CC1 | 29.8 |
| CCc1ccccc1NC(=O)CN1CCN(C(=O)CCC(=O)N2CCC(c3ccccc3)=N2)CC1 | -58 |
| C#CCOC(=O)c1ccccc1C(=O)O | 7.07 |
| CCOC(=O)c1sc2nc(C)nc(Nc3ccc(OC)cc3)c2c1C | 24.1 |
| COCCCNC(=O)c1oc2ccc(S(=O)(=O)N(C)C3CCCCC3)cc2c1C | -4.45 |
| CCOC(=O)c1c(CCl)nc2ccccc2c1-c1ccccc1 | 5.72 |
| Cc1nc(CCNC(=O)CC2C(=O)NCCN2Cc2ccc(F)cc2)sc1C (stereo not shown) | 12.3 |
| O=C(Cc1cccc(C(F)(F)F)c1)OCC(=O)N1CCN(S(=O)(=O)c2ccc(Cl)cc2)CC1 | -6.07 |
| CCOc1ccc(NC(=O)CN2CCN(CC(=O)Nc3cccc(F)c3)CC2)cc1 | -86.3 |
| Fc1ccc(CN2CCN(c3ncnc4scc(-c5ccccc5)c34)CC2)cc1 | -39.9 |
| COc1ccc(NC(=O)c2cc3c(=O)n4ccccc4nc3n2C)cc1OC | 13.7 |

From paper PMC4336329 (PLoS ONE, 2015)
